# Results taken from article PMC11062922 (Nature Chemical Biology, 2023).
# Where two headings read alike, the source gives them in different places.
# Columns and labels:
# Design in all cases: species or system human, MV4-11 + K-562 + COLO205 + SK-N-BE2 + OVCAR-8
# ACVR1 = conditions: read-out: apparent Kd, compound concentrations: 100 nM and 1000 nM (sheet 'Samples'), n = 1
# AKT3 = conditions: read-out: apparent Kd; compound concentrations: 100 nM and 1000 nM (sheet 'Samples'), CATDS: 7.4016289423583202E-3; n = 1
# DDR1 = conditions: read-out: apparent Kd, n = 1
# RPS6KA1 = conditions: read-out: apparent Kd, n = 1
# TEC = conditions: read-out: apparent Kd, n = 1
# AKT2 = conditions: read-out: apparent Kd, compound concentrations: 100 nM and 1000 nM (sheet 'Samples'), n = 1
# TGFBR1 = conditions: read-out: apparent Kd, n = 1
# IKBKE = conditions: read-out: apparent Kd, n = 1
# MAP4K2 = conditions: read-out: apparent Kd; compound concentrations: 100 nM and 1000 nM (sheet 'Samples'), CATDS: 4.7977079984097802E-3; n = 1
# MAP4K3 = conditions: read-out: apparent Kd, n = 1
# MAP4K5 = conditions: read-out: apparent Kd; compound concentrations: 100 nM and 1000 nM (sheet 'Samples'), CATDS: 3.7006195337176699E-3; n = 1
# NEK9 = conditions: read-out: apparent Kd; compound concentrations: 100 nM and 1000 nM (sheet 'Samples'), CATDS: 5.3187042778019703E-3; n = 1
# PIK3C2A = conditions: read-out: apparent Kd; compound concentrations: 100 nM and 1000 nM (sheet 'Samples'), CATDS: 5.9586884702388498E-3; n = 1
# PIK3C3 = conditions: read-out: apparent Kd; compound concentrations: 100 nM and 1000 nM (sheet 'Samples'), CATDS: 6.1778157574045199E-3; n = 1
# PIM2 = conditions: read-out: apparent Kd; compound concentrations: 100 nM and 1000 nM (sheet 'Samples'), CATDS: 4.10108684490637E-3; n = 1
# SLK = conditions: read-out: apparent Kd, n = 1
# STK11 = conditions: read-out: apparent Kd; compound concentrations: 100 nM and 1000 nM (sheet 'Samples'), CATDS: 3.27350856558018E-3; n = 1
# TP53RK = conditions: read-out: apparent Kd; compound concentrations: 100 nM and 1000 nM (sheet 'Samples'), CATDS: 3.61485371112703E-3; n = 1
# CDK10 = conditions: read-out: apparent Kd; compound concentrations: 100 nM and 1000 nM (sheet 'Samples'), CATDS: 3.9153038455417302E-2; n = 1
# [1] = compound concentrations:100 nM and 1000 nM (sheet 'Samples')
compound,measurement,setting,value
O=C1N=C(NCCc2ccc(Cl)cc2)S/C1=C\c1ccc2ncccc2c1 [RO4498479-000],potency estimated from few doses,ACVR1; CATDS: 7.5426922392671601E-3,1230 nM
same,potency estimated from few doses,AKT3,1320 nM
same,potency estimated from few doses,"DDR1; compound concentrations: 100 nM and 1000 nM (sheet 'Samples'), CATDS: 7.1142371440619002E-3",1530 nM
same,potency estimated from few doses,"RPS6KA1; compound concentrations: 100 nM and 1000 nM (sheet 'Samples'), CATDS: 6.6850452112440202E-3",2010 nM
same,potency estimated from few doses,"TEC; compound concentrations: 100 nM and 1000 nM (sheet 'Samples'), CATDS: 9.3913889163932396E-3",646 nM
CCn1c(-c2nonc2N)nc2c(-c3ccccc3)ncc(OCCCN)c21.CCn1c(-c2nonc2N)nc2c(-c3ccccc3)ncc(OCCCN)c21.O=C(O)C(F)(F)F.O=C(O)C(F)(F)F [GSK260205A],potency estimated from few doses,AKT2; CATDS: 4.8057080770149398E-2,339 nM
COc1cccc2c(-c3ccncc3)c(-c3ccc(F)cc3)nn12 [GW468513X],potency estimated from few doses,"TGFBR1; compound concentrations: 100 nM and 1000 nM (sheet 'Samples'), CATDS: 4.1244315663660498E-2",1080 nM
CN1C[C@@H]2Cn3c(c(C4=C(c5cn(C)c6ccccc56)C(=O)NC4=O)c4ccccc43)C[C@H]2C1.Cl [RO0320234-001],potency estimated from few doses,DDR1; [1],1520 nM
same,potency estimated from few doses,TEC; [1],1190 nM
Cn1ncc2c(N)ncnc21 [SKF-18267],potency estimated from few doses,ACVR1; CATDS: 5.7443356978904197E-3,627 nM
same,potency estimated from few doses,AKT2; CATDS: 5.1088836681336602E-3,780 nM
same,potency estimated from few doses,"DDR1; compound concentrations: 100 nM and 1000 nM (sheet 'Samples'), CATDS: 4.82198778497934E-3",876 nM
same,potency estimated from few doses,"IKBKE; compound concentrations: 100 nM and 1000 nM (sheet 'Samples'), CATDS: 4.4054249402622498E-3",1060 nM
same,potency estimated from few doses,MAP4K2,885 nM
same,potency estimated from few doses,"MAP4K3; compound concentrations: 100 nM and 1000 nM (sheet 'Samples'), CATDS: 3.8804201859816102E-3",1450 nM
same,potency estimated from few doses,MAP4K5,1650 nM
same,potency estimated from few doses,NEK9,722 nM
same,potency estimated from few doses,PIK3C2A,587 nM
same,potency estimated from few doses,PIK3C3,552 nM
same,potency estimated from few doses,PIM2,1260 nM
same,potency estimated from few doses,"RPS6KA1; compound concentrations: 100 nM and 1000 nM (sheet 'Samples'), CATDS: 4.0621123256608799E-3",1290 nM
same,potency estimated from few doses,"SLK; compound concentrations: 100 nM and 1000 nM (sheet 'Samples'), CATDS: 4.0721330084515098E-3",1280 nM
same,potency estimated from few doses,STK11,2430 nM
same,potency estimated from few doses,"TEC; compound concentrations: 100 nM and 1000 nM (sheet 'Samples'), CATDS: 5.5600102138742497E-3",665 nM
same,potency estimated from few doses,"TGFBR1; compound concentrations: 100 nM and 1000 nM (sheet 'Samples'), CATDS: 5.0317884305657503E-3",804 nM
same,potency estimated from few doses,TP53RK,1760 nM
Cl.ON=C1CCc2cc(-c3nc(C4CCNCC4)[nH]c3-c3ccncc3)ccc21 [SB-614067-R],potency estimated from few doses,TGFBR1; [1],1170 nM
Cc1ccc(Nc2ccnc(Nc3ccc4c(c3)CS(=O)(=O)C4)n2)cc1O.Cl [GW579362A],potency estimated from few doses,ACVR1; CATDS: 3.1800553905839801E-2,1030 nM
same,potency estimated from few doses,CDK10,602 nM
CCOC(=O)N1CCC(n2cnc(-c3ccc(F)cc3)c2-c2ccnc(N)n2)CC1 [SB-219952],potency estimated from few doses,"DDR1; compound concentrations: 100 nM and 1000 nM (sheet 'Samples'), CATDS: 1.23341339187386E-2",531 nM
same,potency estimated from few doses,"TEC; compound concentrations: 100 nM and 1000 nM (sheet 'Samples'), CATDS: 8.8843344260598894E-3",1200 nM
CNC(=O)c1ccccc1Nc1nc(Nc2ccc(N3CCOCC3)cc2)ncc1Cl.Cl [GSK1576028A],potency estimated from few doses,IKBKE; [1],1540 nM
same,potency estimated from few doses,MAP4K3; [1],1670 nM
same,potency estimated from few doses,RPS6KA1; [1],683 nM
same,potency estimated from few doses,SLK; [1],1120 nM
same,potency estimated from few doses,TEC; [1],57.7 nM
same,potency estimated from few doses,TGFBR1; [1],780 nM
Fc1ccc(-c2c(-c3ccncc3)[nH]c3cccnc23)cc1 [RO1153853-000],potency estimated from few doses,"TGFBR1; compound concentrations: 100 nM and 1000 nM (sheet 'Samples'), CATDS: 5.3195917052411702E-2",1310 nM
